According to PubChem BioAssay (Tox21):
Results filed as inconclusive are left out. Activity calls are given as the source filed them. Unless noted, the call rests on the fitted dose curve; in most records, active means well fitted curve in the direction sought with a large enough effect in the repeat runs; inconclusive means weak or mixed curves; inactive means no such curve, though single readings can be large; an effect the other way counts as inactive or inconclusive.

Tests used:
[1] = qHTS assay for small molecule agonists of the p53 signaling pathway (AID 651631; calls by dose curve; further: nearly all actives have a fitted effect of over 15% in size)
How it was run: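 Readout was fluorescence from the LiveBLAzer FRET substrate, applied for 2 h at room temperature after 16 h compound exposure at 37 °C. Cells were the p53RE-bla HCT-116 line, with beta-lactamase driven by p53 response elements.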

[2] = qHTS assay for small molecules that induce genotoxicity in human embryonic kidney cells expressing luciferase-tagged ATAD5 (AID 651632); further: nearly all actives have a fitted effect of over 15% in size
How it was run: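 DMSO vehicle served as the control. HEK293T reporter cells, 16 hr at 37C, then 30 min Amplite at room temperature; ATAD5 induction is measured as luciferase activity.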

[3] = qHTS assay for small molecule agonists of the p53 signaling pathway - cell viability (AID 651633; calls by dose curve; further: series mostly up to about 83 µM; nearly all actives have a fitted effect of over 30% in size)
How it was run: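 Viability counter-read: CellTiter-Glo luminescence (30 min, room temperature) in the same p53RE-bla plates. These plates had been exposed to compounds for 16 h at 37 C.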

[4] = qHTS assay for small molecules that induce genotoxicity in human embryonic kidney cells expressing luciferase-tagged ATAD5 - cell viability (AID 651634; calls by dose curve; further: nearly all actives have a fitted effect of over 25% in size)
How it was run: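 Here HEK293T cells with the ATAD5 luciferase reporter are incubated with test compounds for 15.5 hr, and cytotoxicity is then gauged by measuring protease activity in live cells using fluorescence.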

[5] = qHTS assay for small molecule disruptors of the mitochondrial membrane potential - cell viability (AID 720634; calls by dose curve;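 further: human HepG2 liver cancer cells; series mostly up to about 83 µM; nearly all actives have a fitted effect of over 20% in size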)
How it was run: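 Viability of HepG2 cells is scored from ATP content by luminescence; cells are exposed to compound for 1 hr at 37 C and 5% CO2, then dosed with m-MPI dye before the CellTiter-Glo reagent.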

[6] = qHTS assay to test for compound auto fluorescence at 590 nm (red) in HepG2 cells (AID 720674)
How it was run: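 1 hr compound incubation on HepG2 cells, 37 C, 5% CO2; plate read ex 540 nm / em 590 nm; intensities reported as Rose Bengal sodium equivalents.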

[7] = qHTS assay to test for compound auto fluorescence at 535 nm (green) in HepG2 cells (AID 720675)
[8] = qHTS assay to test for compound auto fluorescence at 590 nm (red) in HEK293 cells (AID 720679)
How it was run: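 Autofluorescence equivalency to Rose Bengal sodium, 540/590nm, in HEK293 cells exposed overnight to 23 nL compound per well.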

[9] = qHTS assay to test for compound auto fluorescence at 535 nm (green) in HEK293 cells (AID 720680)
[10] = qHTS assay to test for compound auto fluorescence at 535 nm (green) in HEK293 cell free culture (AID 720682)
How it was run: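 Compounds were pin-transferred into cell-free DMEM with 10% FBS, and green fluorescence was read at excitation 485 nm and emission 535 nm. Intensities were expressed as fluorescein-equivalent values.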

[11] = qHTS assay to test for compound auto fluorescence at 590 nm (red) in HEK293 cell free culture (AID 720683)
How it was run: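 Red-channel autofluorescence of compounds in culture medium (DMEM, 10% FBS), no cells, measured at 540/590 nm. Rose Bengal sodium is the reference fluorophore for equivalence.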

[12] = qHTS assay to test for compound auto fluorescence at 590 nm (red) in HepG2 cell free culture (AID 720684)
How it was run: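 Cell-free; medium MEM + 10% FBS; compound or DMSO added by pintool; read Ex 540/Em 590 nm; Rose Bengal sodium as red reference fluorophore.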

[13] = qHTS assay to test for compound auto fluorescence at 460 nm (blue) in HepG2 cell free culture (AID 720685)
How it was run: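 Cell-free plates of MEM plus 10% FBS received 23 nL compound or DMSO vehicle; blue-channel (405/460 nm) intensity scored against triamterene as reference fluorophore.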

[14] = qHTS assay to test for compound auto fluorescence at 535 nm (green) in HepG2 cell free culture (AID 720686)
[15] = qHTS assay to test for compound auto fluorescence at 460 nm (blue) in HepG2 cells (AID 720687)
How it was run: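 Blue-channel autofluorescence (Ex/Em 405/460 nm, triamterene-equivalent) was measured after 1 hr compound exposure at 37 C, 5% CO2. Cells were HepG2, plated overnight at 37 C in MEM plus 10% FBS.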

[16] = biological target: Glucocorticoid receptor (Homo sapiens) (UniProt P04150); experiment: qHTS assay to identify small molecule agonists of the glucocorticoid receptor (GR) signaling pathway (AID 720691; active means well fitted activation curve with a large enough effect in the signal ratio in the repeat runs, not every such curve was filed as active; the % refers to the signal ratio; further: potency means the concentration at half of the fitted maximal effect)
How it was run: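 Compounds in DMSO, alongside positive controls, were added to GR-bla HeLa reporter cells and incubated 18 h at 37 C; GRE-driven beta-lactamase was detected by fluorescence after 2 h with FRET substrate at room temperature.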

[17] = biological target: Glucocorticoid receptor (Homo sapiens) (UniProt P04150); experiment: qHTS assay to identify small molecule antagonists of the glucocorticoid receptor (GR) signaling pathway (AID 720692; active means well fitted inhibition curve with a large enough effect in the signal ratio in the repeat runs, not every such curve was filed as active; the % refers to the signal ratio)
How it was run: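 In a 1536-well cell format, compounds were added 4 h after seeding GR-bla HeLa cells, together with dexamethasone at 5 nM final; reporter activity was measured by FRET-substrate fluorescence following 18 h at 37 C.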

[18] = qHTS assay to test for compound auto fluorescence at 460 nm (blue) in HEK293 cells (AID 720678)
How it was run: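 Auto fluorescence in the blue band was quantified as triamterene equivalency. HEK293 cells were seeded at 2,000/well, dosed after a 4-5 hr attachment, and kept overnight at 37C before the 405/460 nm reading.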

[19] = qHTS assay to test for compound auto fluorescence at 460 nm (blue) in HEK293 cell free culture (AID 720681)
How it was run: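 Blue fluorescence (Ex 405/Em 460 nm, triamterene-equivalent) was read immediately after pin transfer of compound or DMSO into medium (DMEM, 10% FBS) without cells.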
On the % scale 0 is the no-effect control and ±100 the full control effect.

Glucocorticoid receptor (Homo sapiens), sequence (P04150 whole entry, looked up): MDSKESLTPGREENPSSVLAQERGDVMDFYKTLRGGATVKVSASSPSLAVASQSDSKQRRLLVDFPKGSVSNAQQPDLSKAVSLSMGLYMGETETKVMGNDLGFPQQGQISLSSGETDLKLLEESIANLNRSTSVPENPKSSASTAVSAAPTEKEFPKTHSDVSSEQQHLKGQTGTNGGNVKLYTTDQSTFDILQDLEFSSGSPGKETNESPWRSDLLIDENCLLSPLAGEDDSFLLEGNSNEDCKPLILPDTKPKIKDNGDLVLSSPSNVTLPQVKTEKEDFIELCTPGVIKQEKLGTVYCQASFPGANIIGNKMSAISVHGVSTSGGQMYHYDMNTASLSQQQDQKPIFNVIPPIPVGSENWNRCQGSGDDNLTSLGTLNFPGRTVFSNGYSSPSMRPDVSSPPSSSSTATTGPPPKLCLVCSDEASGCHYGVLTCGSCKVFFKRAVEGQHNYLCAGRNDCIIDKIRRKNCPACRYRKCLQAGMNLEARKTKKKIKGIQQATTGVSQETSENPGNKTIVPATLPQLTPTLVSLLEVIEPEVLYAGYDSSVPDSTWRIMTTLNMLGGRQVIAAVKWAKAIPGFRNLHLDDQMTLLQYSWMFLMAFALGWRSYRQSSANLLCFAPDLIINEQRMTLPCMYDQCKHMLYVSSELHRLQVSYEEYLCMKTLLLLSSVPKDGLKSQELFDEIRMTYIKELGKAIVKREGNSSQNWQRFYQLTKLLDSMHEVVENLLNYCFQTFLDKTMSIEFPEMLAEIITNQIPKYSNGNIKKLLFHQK

O=C(O)/C=C/c1ccc(Cn2ccnc2)cc1
inactive: Potency [1] | Potency [2] | Potency [3] | Potency [4] | Potency [5] | fluorescence, relative to Rose Bengal [6] 0.61% [at 18.6 µM] | fluorescence, % of fluorescein control [7] 0.0058% [at 18.6 µM] | fluorescence, % of fluorescent control [8] -0.336% [at 18.6 µM] | fluorescence, % of fluorescein [9] -0.0116% [at 18.6 µM] | activity change [10] 0.0066% [at 18.6 µM] | fluorescence, % of fluorescent control [11] -0.0715% [at 18.6 µM] | fluorescence, % of Rose Bengal [12] -0.307% [at 18.6 µM] | fluorescence, % of fluorescent control [13] -0.0401% [at 18.6 µM] | fluorescence, % of fluorescein control [14] -0.0119% [at 18.6 µM] | fluorescence, % of fluorescent control [15] 0.143% [at 18.6 µM] | Potency [16] | Potency [17]

OCC(O)[C@@H](O)[C@H](O)[C@H](O)CO[C@H]1O[C@H](CO)[C@@H](O)[C@H](O)[C@H]1O (some centres undefined)
inactive: Potency [1] | Potency [2] | Potency [3] | Potency [4] | Potency [5] | outcome [6] | outcome [7] | Potency [18] | outcome [8] | Potency [19] | outcome [10] | outcome [11] | outcome [12] | Potency [13] | outcome [14] | Potency [15] | Potency [16] | Potency [17]

NC(=O)CCCCC1CCSS1 (centres undefined)
inactive: Potency [1] | Potency [2] | Potency [3] | Potency [4] | Potency [5] | outcome [6] | outcome [7] | Potency [18] | outcome [8] | Potency [19] | outcome [10] | outcome [11] | outcome [12] | Potency [13] | outcome [14] | Potency [15] | Potency [16] | Potency [17]

CCOC(=O)Nc1ccc2c(c1)N(C(=O)CCN1CCOCC1)c1ccccc1S2
inactive: Potency [1] | Potency [2] | Potency [3] | Potency [4] | Potency [5] | fluorescence, relative to Rose Bengal [6] 0.181% [at 18.6 µM] | fluorescence, % of fluorescein control [7] 0.0633% [at 18.6 µM] | fluorescence, % of triamterene [18] -0.0312% [at 18.6 µM] | fluorescence, % of fluorescent control [8] 0.108% [at 18.6 µM] | fluorescence, % of fluorescein [9] 0.023% [at 18.6 µM] | fluorescence, % of fluorescent control [19] 0.0825% [at 18.6 µM] | activity change [10] -0.0159% [at 18.6 µM] | fluorescence, % of fluorescent control [11] -0.268% [at 18.6 µM] | fluorescence, % of fluorescent control [13] 0.0956% [at 18.6 µM] | fluorescence, % of fluorescein control [14] -0.013% [at 18.6 µM] | fluorescence, % of fluorescent control [15] -0.0127% [at 18.6 µM] | Potency [16] | Potency [17]

C1COCCO1
inactive: Potency [1] | Potency [2] | Potency [3] | Potency [4] | outcome [6] | outcome [7] | Potency [18] | outcome [8] | outcome [9] | Potency [19] | outcome [10] | outcome [11] | outcome [12] | Potency [13] | outcome [14] | Potency [15]

C[C@H](O)C(=O)Nc1c(I)c(C(=O)NC(CO)CO)c(I)c(C(=O)NC(CO)CO)c1I
inactive: Potency [1] | Potency [2] | Potency [3] | Potency [4] | Potency [5] | fluorescence, relative to Rose Bengal [6] 0.0368% [at 18.6 µM] | fluorescence, % of fluorescein control [7] 0.0325% [at 18.6 µM] | fluorescence, % of fluorescent control [8] 0.0561% [at 18.6 µM] | fluorescence, % of fluorescein [9] -0.048% [at 18.6 µM] | fluorescence, % of fluorescent control [19] -0.108% [at 18.6 µM] | activity change [10] 0.0506% [at 18.6 µM] | fluorescence, % of fluorescent control [11] 0.0628% [at 18.6 µM] | fluorescence, % of Rose Bengal [12] 0.0851% [at 18.6 µM] | fluorescence, % of fluorescent control [13] -0.0806% [at 18.6 µM] | fluorescence, % of fluorescein control [14] -0.0219% [at 18.6 µM] | fluorescence, % of fluorescent control [15] -0.0019% [at 18.6 µM]
active: Potency [16] 6.44 µM

C#CC(O)CCCCC (centres undefined)
inactive: Potency [1] | Potency [2] | Potency [3] | Potency [4] | Potency [5] | outcome [6] | outcome [7] | Potency [18] | outcome [8] | outcome [10] | outcome [11] | outcome [12] | Potency [13] | outcome [14] | Potency [15]
